The source made the active and inactive calls. The calls were made as follows: active = hit-call score of the fitted dose curve at least 0.9, where 1 is the maximum; inactive = score below 0.9.
Experiments:
Conditions in all cases: mRNA level, 48 h; actives raise or lower the signal
[1] = read-out: Cyclin D1 (CCND1), CCND1 (gene 595); assay: LTEA_HepaRG_CCND1: Life Technologies and Expression Analysis (LTEA) Assay for Cyclin D1 (CCND1) using HepaRG (AID 2283451);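 as to AC50: TaqMan qRT-PCR transcript level normalised to ACTB GAPDH and POLR2A housekeeping genes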
Outline: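 Expression change is measured by qRT-PCR in HepaRG cells after 48 h treatment across eight concentrations topping at 100 uM, with duplicate wells and DMSO (0.5%) serving as baseline for bidirectional fitting.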

[2] = read-out: catalase (CAT), CAT (gene 847); assay: LTEA_HepaRG_CAT: Life Technologies and Expression Analysis (LTEA) Assay for catalase (CAT) using HepaRG (AID 2283452);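 as to AC50: TaqMan qRT-PCR signal normalized to ACTB GAPDH and POLR2A housekeeping genes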
Outline: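 Differentiated HepaRG cells in serum-free induction medium were dosed 48 h in duplicate, eight half-log concentrations from 100 uM in 0.5% DMSO. Transcript measured by TaqMan qRT-PCR, normalised to ACTB/GAPDH/POLR2A, fitted bidirectionally against DMSO.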

[3] = read-out: flavin-containing dimethylaniline monooxygenases 3 (FMO3), FMO3 (gene 2328); assay: LTEA_HepaRG_FMO3: Life Technologies and Expression Analysis (LTEA) Assay for flavin-containing dimethylaniline monooxygenases 3 (FMO3) using HepaRG (AID 2283453)
Outline: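 Differentiated HepaRG cells in serum-free induction medium, exposed 48 h in duplicate to 8 half-log concentrations up to 100 uM in 0.5% DMSO. FMO3 mRNA by qRT-PCR, normalized to ACTB, GAPDH, POLR2A; bidirectional fit vs DMSO.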

[4] = read-out: CFLAR gene, CFLAR (gene 8837); assay: LTEA_HepaRG_CFLAR: Life Technologies and Expression Analysis (LTEA) Assay for CFLAR gene using HepaRG (AID 2283455)
Outline: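 HepaRG cells were plated for 48 h, switched to serum-free induction medium, then exposed in duplicate for 48 h to 8 concentrations (top 100 uM, half-log steps, 0.5% DMSO). CFLAR mRNA was measured by qRT-PCR, normalized to ACTB, GAPDH and POLR2A.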

[5] = read-out: Forkhead box O1 (FOXO1), FOXO1 (gene 2308); assay: LTEA_HepaRG_FOXO1: Life Technologies and Expression Analysis (LTEA) Assay for Forkhead box O1 (FOXO1) using HepaRG (AID 2283456)
Outline: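 Differentiated human HepaRG cells in serum-free induction medium were exposed in duplicate for 48 h to eight half-log concentrations (top 100 uM, 0.5% DMSO). FOXO1 mRNA was measured by TaqMan qRT-PCR, normalised to ACTB, GAPDH and POLR2A, and fitted bidirectionally against DMSO.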

[6] = read-out: growth arrest and DNA damage 45 (GADD45A), GADD45A (gene 1647); assay: LTEA_HepaRG_GADD45A: Life Technologies and Expression Analysis (LTEA) Assay for growth arrest and DNA damage 45 (GADD45A) using HepaRG (AID 2283458)
Outline: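 Cells plated and cultured 48 h, switched to serum-free induction medium, then dosed for 48 h (100 uM top, half-log dilutions, 0.5% DMSO). RNA was isolated and transcript measured by Fluidigm qRT-PCR.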

[7] = read-out: Forkhead box O3 (FOXO3), FOXO3 (gene 2309); assay: LTEA_HepaRG_FOXO3: Life Technologies and Expression Analysis (LTEA) Assay for Forkhead box O3 (FOXO3) using HepaRG (AID 2283459)
Outline: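 Differentiated human HepaRG cells in serum-free induction medium were exposed in duplicate for 48 h to eight half-log concentrations up to 100 uM in 0.5% DMSO. FOXO3 mRNA was quantified by qRT-PCR, normalized to ACTB, GAPDH and POLR2A, with bidirectional fitting versus DMSO.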

[8] = read-out: ABC Transporter (ABCB1), ABCB1 (gene 5243); assay: LTEA_HepaRG_ABCB1: Life Technologies and Expression Analysis (LTEA) Assay for ABC Transporter (ABCB1) using HepaRG (AID 2283460)
Outline: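 Differentiated human HepaRG cells, plated 48 h then switched to serum-free induction medium, were exposed in duplicate to eight half-log concentrations up to 100 uM in 0.5% DMSO for 48 h. ABCB1 mRNA was measured by TaqMan qRT-PCR, normalized to ACTB/GAPDH/POLR2A.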

[9] = read-out: growth arrest and DNA damage 45 (GADD45B), GADD45B (gene 4616); assay: LTEA_HepaRG_GADD45B: Life Technologies and Expression Analysis (LTEA) Assay for growth arrest and DNA damage 45 (GADD45B) using HepaRG (AID 2283461)
Outline: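 Human HepaRG monolayers receive chemicals for 48 h at eight half-log concentrations, highest 100 uM, in 0.5% DMSO. Expression is measured by TaqMan qRT-PCR and normalized to ACTB, GAPDH and POLR2A.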

[10] = read-out: ABC Transporter (ABCC3), ABCC3 (gene 8714); assay: LTEA_HepaRG_ABCC3: Life Technologies and Expression Analysis (LTEA) Assay for ABC Transporter (ABCC3) using HepaRG (AID 2283462)
Outline: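 Transcriptional change of ABCC3 in HepaRG after 48 h treatment, determined by qRT-PCR normalized to endogenous controls. Concentrations spanned eight half-log steps to 100 uM in 0.5% DMSO.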

[11] = read-out: ABC Transporter (ABCB11), ABCB11 (gene 8647); assay: LTEA_HepaRG_ABCB11: Life Technologies and Expression Analysis (LTEA) Assay for ABC Transporter (ABCB11) using HepaRG (AID 2283463)
Outline: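 Differentiated human HepaRG cells were exposed for 48 h in serum-free induction medium to eight half-log concentrations up to 100 uM in 0.5% DMSO. ABCB11 mRNA was quantified by qRT-PCR, normalized to ACTB, GAPDH and POLR2A, and fitted bidirectionally versus DMSO.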

[12] = read-out: ABC Transporter (ABCC2), ABCC2 (gene 1244); assay: LTEA_HepaRG_ABCC2: Life Technologies and Expression Analysis (LTEA) Assay for ABC Transporter (ABCC2) using HepaRG (AID 2283464)
Outline: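 After plating and 48 h culture, HepaRG medium is replaced with serum-free induction medium and chemicals are added (8 concentrations, max 100 uM, 0.5% DMSO) for 48 h. Total RNA then undergoes qRT-PCR for ABCC2 with housekeeping normalization.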

[13] = read-out: Broad substrate specificity ATP-binding cassette transporter ABCG2 (Homo sapiens) (UniProt Q9UNQ0); assay: LTEA_HepaRG_ABCG2: Life Technologies and Expression Analysis (LTEA) Assay for ABC Transporter (ABCG2) using HepaRG (AID 2283465)
Outline: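 Differentiated HepaRG cells in serum-free induction medium were exposed for 48 h, in duplicate, to eight half-log concentrations up to 100 uM in 0.5% DMSO. ABCG2 mRNA was measured by TaqMan qRT-PCR, normalized to ACTB, GAPDH and POLR2A, and fitted bidirectionally versus DMSO.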

[14] = read-out: ATP-citrate lyase (ACLY), ACLY (gene 47); assay: LTEA_HepaRG_ACLY: Life Technologies and Expression Analysis (LTEA) Assay for ATP-citrate lyase (ACLY) using HepaRG (AID 2283466)
Outline: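 Differentiated human HepaRG cells in serum-free induction medium exposed 48 h, in duplicate, to eight half-log concentrations from 100 uM top in 0.5% DMSO; ACLY mRNA measured by qRT-PCR, normalized to ACTB, GAPDH, POLR2A, fitted bidirectionally versus DMSO.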

[15] = read-out: Peroxisomal acyl-coenzyme A oxidase 1 (ACOX1) gene, ACOX1 (gene 51); assay: LTEA_HepaRG_ACOX1: Life Technologies and Expression Analysis (LTEA) Assay for Peroxisomal acyl-coenzyme A oxidase 1 (ACOX1) gene using HepaRG (AID 2283467)
Outline: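 Differentiated human HepaRG cells were exposed in duplicate for 48 h in serum-free induction medium to eight half-log concentrations up to 100 uM in 0.5% DMSO. ACOX1 mRNA was then quantified by TaqMan qRT-PCR, normalized to ACTB, GAPDH and POLR2A.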

[16] = read-out: Alkaline Phosphatase, Placental (ALPP) gene, ALPP (gene 250); assay: LTEA_HepaRG_ALPP: Life Technologies and Expression Analysis (LTEA) Assay for Alkaline Phosphatase, Placental (ALPP) gene using HepaRG (AID 2283468)
Outline: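 Using human liver HepaRG cells, chemicals are tested in duplicate over 48 h at half-log concentrations topping at 100 uM; phenobarbital 1 mM serves as induction control. ALPP mRNA change by qRT-PCR, bidirectional fit against vehicle.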

[17] = read-out: Bcl-2 (BAD) gene, BAD (gene 572); assay: LTEA_HepaRG_BAD: Life Technologies and Expression Analysis (LTEA) Assay for Bcl-2 (BAD) gene using HepaRG (AID 2283469)
Outline: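 Differentiated human HepaRG cells in serum-free induction medium were exposed in duplicate for 48 h to eight concentrations (top 100 uM, half-log steps, 0.5% DMSO). BAD mRNA was quantified by qRT-PCR normalised to ACTB, GAPDH and POLR2A, with bidirectional fitting versus DMSO.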

[18] = read-out: Bcl-2 (BAX) gene, BAX (gene 581); assay: LTEA_HepaRG_BAX: Life Technologies and Expression Analysis (LTEA) Assay for Bcl-2 (BAX) gene using HepaRG (AID 2283470)
Outline: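 HepaRG (human liver), 48 h exposure, duplicate wells. 8-pt curve, half-log from 100 uM, 0.5% DMSO. BAX transcript by TaqMan qRT-PCR; ACTB/GAPDH/POLR2A normalization; gain or loss vs DMSO baseline.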

[19] = read-out: Cytochrome P450 (CYP1A1), CYP1A1 (gene 1543); assay: LTEA_HepaRG_CYP1A1: Life Technologies and Expression Analysis (LTEA) Assay for Cytochrome P450 (CYP1A1) using HepaRG (AID 2283454)
Outline: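 Using HepaRG cultures with 0.5% DMSO as vehicle, eight-concentration exposures (max 100 uM) lasted 48 h. Transcript levels were measured by TaqMan qRT-PCR and normalized to ACTB, GAPDH and POLR2A.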

Measured: AC50

Sequence of Broad substrate specificity ATP-binding cassette transporter ABCG2 (Homo sapiens) (Q9UNQ0 whole entry, looked up): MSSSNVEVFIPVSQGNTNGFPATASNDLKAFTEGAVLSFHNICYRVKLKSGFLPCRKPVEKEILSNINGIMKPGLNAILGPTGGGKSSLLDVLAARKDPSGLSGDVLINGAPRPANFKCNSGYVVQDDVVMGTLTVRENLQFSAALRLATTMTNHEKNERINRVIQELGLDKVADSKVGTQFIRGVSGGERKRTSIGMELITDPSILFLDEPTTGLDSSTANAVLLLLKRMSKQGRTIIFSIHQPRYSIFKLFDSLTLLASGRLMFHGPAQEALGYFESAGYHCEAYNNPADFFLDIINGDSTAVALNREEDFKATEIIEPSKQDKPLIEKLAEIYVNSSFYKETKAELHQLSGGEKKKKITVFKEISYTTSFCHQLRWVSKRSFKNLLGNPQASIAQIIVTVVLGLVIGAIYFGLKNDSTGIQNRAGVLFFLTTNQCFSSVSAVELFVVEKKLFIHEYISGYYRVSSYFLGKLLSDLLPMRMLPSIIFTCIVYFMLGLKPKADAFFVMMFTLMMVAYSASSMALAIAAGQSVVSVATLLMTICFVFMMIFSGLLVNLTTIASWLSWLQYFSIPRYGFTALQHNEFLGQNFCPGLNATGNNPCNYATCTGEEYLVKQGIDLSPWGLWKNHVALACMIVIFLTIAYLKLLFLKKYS

CS(=O)(=O)c1ccc([C@@H](C[C@H]2CCC(=O)C2)C(=O)Nc2cnccn2)cc1Cl
active: [1] 1.64 µM | [4] 0.753 µM | [5] 1.27 µM | [6] 1.28 µM | [7] 9.92 µM | [8] 1.54 µM | [11] 11 µM | [12] 12.5 µM | [13] 1.29 µM | [16] 2.94 µM | [17] 1.23 µM
inactive: [2] | [3] | [9] | [10] | [14] | [15]

Cn1cnc2c1c(=O)[nH]c(=O)n2C
not listed: [18] | [19]
inactive: all other assays above

CC(=O)[C@@]1(O)CC[C@H]2[C@@H]3CCC4=CC(=O)CC[C@]4(C)[C@H]3CC[C@@]21C
active: [14] 39.6 µM
not listed: [19]
inactive: all other assays above

CC(=O)OC1CC(C)OC(C)O1 (centres undefined)
active: [19] 50 µM
inactive: all other assays above

O=C(O)c1[nH]n(-c2ccc(S(=O)(=O)O)cc2)c(=O)c1N=Nc1ccc(S(=O)(=O)O)cc1
active: [19] 33 µM
inactive: all other assays above

Nc1nc(=S)c2[nH]cnc2[nH]1
active: [2] 7.04 µM | [3] 6.74 µM | [19] 76.1 µM | [8] 10.3 µM | [10] 13.9 µM | [11] 7.88 µM | [12] 21.1 µM | [13] 8.31 µM | [14] 10.2 µM | [15] 12.2 µM | [18] 3.39 µM
inactive: [1] | [4] | [5] | [6] | [7] | [9] | [16] | [17]
